# Laboratory results published in PubChem BioAssay.
# Activity calls are given as the source filed them.
# Key:
# [1] = test system: Plasmodium falciparum Sir2 (PF13_0152, Sir2A); assay: Plasmodium falciparum Sir2A binding compounds – biochemical, small-molecule microarray, 635 nm fluorescence, primary screen (AID 1098); conditions: fluorescence 635 nm, higher = more signal;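 further: score merges spot fluorescence intensity with its signal-to-noise ratio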
# [2] = probe aDKK1 binding to arrayed compounds – biochemical, biotinylated probe, 635/667 nm fluorescence, primary screen (AID 1099); conditions: small-molecule microarray, higher = more signal;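 further: score merges 667nm spot fluorescence with signal to noise across triplicate slides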
# [3] = probe aCHRDL2 binding to arrayed compounds – biochemical, biotinylated probe, 635/667 nm fluorescence, primary screen (AID 1100); conditions: small-molecule microarray, higher = more signal
# [4] = change in splice reporter luminescence, either direction, cell-based, HEK293, spliceosome inhibition project, primary screen (AID 1101); conditions: HEK293 splicing luciferase reporter, 24 h, higher = more signal, called active from +8 up or from −8 down;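 further: HEK293 cells carrying a splicing-competent luciferase reporter gene; test concentration not given here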
# [5] = target: Fibroblast growth factor 10 (Homo sapiens) (UniProt O15520); assay: compounds binding fibroblast growth factor 10 – biochemical, small-molecule microarray, 635 nm fluorescence, primary screen (AID 1102); conditions: FGF10 binding, fluorescence 635 nm, higher = more signal
# Fibroblast growth factor 10 (Homo sapiens), sequence (O15520 whole entry, looked up): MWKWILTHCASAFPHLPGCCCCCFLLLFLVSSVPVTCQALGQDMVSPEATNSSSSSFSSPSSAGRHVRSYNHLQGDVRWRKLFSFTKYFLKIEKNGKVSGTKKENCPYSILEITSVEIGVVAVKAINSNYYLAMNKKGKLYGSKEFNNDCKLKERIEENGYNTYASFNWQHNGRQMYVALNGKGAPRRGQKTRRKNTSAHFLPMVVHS
# [6] = test system: glycogen synthase kinase-3 (GSK3A per assay name; protocol says GSK3B); assay: compounds binding glycogen synthase kinase-3 – biochemical, small-molecule microarray, 635 nm fluorescence, GSK3A, primary screen (AID 1103); conditions: fluorescence 635 nm, higher = more signal; further: the record names both GSK3A and GSK3B
# [7] = target: Epidermal growth factor receptor (Homo sapiens) (UniProt P00533); assay: compounds binding epidermal growth factor receptor – biochemical, small-molecule microarray, 635 nm fluorescence, primary screen (AID 1104); conditions: EGFR binding, higher = more signal;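 further: score merges 667 nm emission intensity with spot signal to noise over triplicate slides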
# Epidermal growth factor receptor (Homo sapiens), sequence (P00533 whole entry, looked up): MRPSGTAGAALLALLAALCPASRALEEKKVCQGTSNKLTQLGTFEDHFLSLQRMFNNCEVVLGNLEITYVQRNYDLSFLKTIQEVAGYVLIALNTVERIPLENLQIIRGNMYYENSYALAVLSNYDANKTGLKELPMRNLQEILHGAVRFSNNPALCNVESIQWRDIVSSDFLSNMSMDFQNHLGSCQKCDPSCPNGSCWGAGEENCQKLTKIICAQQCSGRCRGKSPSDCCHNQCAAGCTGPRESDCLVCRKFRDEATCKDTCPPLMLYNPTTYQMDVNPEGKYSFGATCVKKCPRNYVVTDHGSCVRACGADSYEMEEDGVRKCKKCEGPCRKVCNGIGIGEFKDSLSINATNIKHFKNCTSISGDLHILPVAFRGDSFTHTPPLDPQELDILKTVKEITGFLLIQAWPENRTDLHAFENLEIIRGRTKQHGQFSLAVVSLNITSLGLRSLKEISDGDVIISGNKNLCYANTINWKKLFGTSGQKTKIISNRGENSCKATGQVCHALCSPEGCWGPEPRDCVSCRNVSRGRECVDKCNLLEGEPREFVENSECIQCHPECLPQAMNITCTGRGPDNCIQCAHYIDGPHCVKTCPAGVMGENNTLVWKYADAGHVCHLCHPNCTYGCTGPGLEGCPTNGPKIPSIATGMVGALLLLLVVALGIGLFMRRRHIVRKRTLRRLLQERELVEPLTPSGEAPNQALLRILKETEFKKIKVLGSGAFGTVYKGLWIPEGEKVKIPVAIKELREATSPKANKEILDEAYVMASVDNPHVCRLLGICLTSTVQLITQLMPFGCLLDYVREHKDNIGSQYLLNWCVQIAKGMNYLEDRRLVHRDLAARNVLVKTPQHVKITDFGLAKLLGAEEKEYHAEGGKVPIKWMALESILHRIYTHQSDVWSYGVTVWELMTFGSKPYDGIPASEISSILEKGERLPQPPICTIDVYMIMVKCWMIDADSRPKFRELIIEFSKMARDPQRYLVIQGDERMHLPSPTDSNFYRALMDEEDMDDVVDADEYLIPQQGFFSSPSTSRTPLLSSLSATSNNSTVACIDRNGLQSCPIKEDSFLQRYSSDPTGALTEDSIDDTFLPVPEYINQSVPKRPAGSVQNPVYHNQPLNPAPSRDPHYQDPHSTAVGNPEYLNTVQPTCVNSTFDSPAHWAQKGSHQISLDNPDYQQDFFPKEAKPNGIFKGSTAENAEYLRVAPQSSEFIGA
# [8] = target: Follistatin-related protein 3 (Homo sapiens) (UniProt O95633); assay: compounds binding follistatin-related protein 3 – biochemical, small-molecule microarray, 635 nm fluorescence, primary screen (AID 1105); conditions: FSTL3 binding, higher = more signal;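 further: score merges emission near 667 nm and signal to noise per printed spot across three slides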
# Follistatin-related protein 3 (Homo sapiens), sequence (O95633 whole entry, looked up): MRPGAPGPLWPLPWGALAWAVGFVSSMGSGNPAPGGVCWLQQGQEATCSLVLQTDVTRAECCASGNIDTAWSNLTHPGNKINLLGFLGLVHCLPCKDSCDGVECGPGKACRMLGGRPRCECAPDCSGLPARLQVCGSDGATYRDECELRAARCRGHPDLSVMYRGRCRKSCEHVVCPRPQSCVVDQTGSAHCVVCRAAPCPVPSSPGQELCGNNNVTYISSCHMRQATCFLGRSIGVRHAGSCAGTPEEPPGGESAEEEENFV
# [9] = target: Dickkopf-related protein 1 (Homo sapiens) (UniProt O94907); assay: small molecules binding DKK1 protein – biochemical, small-molecule microarray, 635 nm fluorescence scan, primary screen (AID 1106); conditions: higher = more signal;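 further: score merges emission near 667 nm with signal to noise over three replicate slides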
# Dickkopf-related protein 1 (Homo sapiens), sequence (O94907 whole entry, looked up): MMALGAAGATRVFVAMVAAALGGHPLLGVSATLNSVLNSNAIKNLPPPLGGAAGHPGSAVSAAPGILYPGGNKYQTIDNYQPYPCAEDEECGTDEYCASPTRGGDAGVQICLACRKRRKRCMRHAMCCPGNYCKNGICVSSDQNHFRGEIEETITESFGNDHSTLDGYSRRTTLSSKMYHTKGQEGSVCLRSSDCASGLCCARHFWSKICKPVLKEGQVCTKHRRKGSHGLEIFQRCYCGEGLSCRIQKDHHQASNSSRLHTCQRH
# [10] = test system: Inhibin beta A chain (activin A); assay: small molecules binding activin A – biochemical, small-molecule microarray, 635 nm fluorescence scan, primary screen (AID 1107); conditions: INHBA, higher = more signal;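 further: mouse activin A protein probed at 4.33 µg/mL on printed slides; score merges bound-protein fluorescence near 667 nm with spot signal-to-noise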
# [11] = test system: Human papillomavirus type 1a protein E7 (residues 44-93); assay: small molecules binding HPV E7 44-93 – biochemical, small-molecule microarray, residues 44-93, 635 nm fluorescence, primary screen (AID 1108); conditions: fluorescence 635 nm, higher = more signal;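 further: E7 fragment applied at 1 µg/mL in TBST for 1 h at 4 C; score combines spot fluorescence with its signal to noise ratio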
# [12] = hepatitis C replication reporter changes, two-sided – Huh7 cells, luciferase reporter, HCV replication inhibitor project, primary screen (AID 1109); conditions: Huh7 HCV replicon luciferase reporter, 48 h; higher = more signal;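 further: huh7 hepatoma cells harbouring a luciferase neomycin HCV replicon reporter; luciferase luminescence as measure of HCV replicon replication; test concentration not given here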
# [13] = target: Left-right determination factor 2 (Homo sapiens) (UniProt O00292); assay: small molecules binding LEFTY2 protein – biochemical, small-molecule microarray, 635 nm fluorescence scan, primary screen (AID 1110); conditions: higher = more signal
# Left-right determination factor 2 (Homo sapiens), sequence (O00292 whole entry, looked up): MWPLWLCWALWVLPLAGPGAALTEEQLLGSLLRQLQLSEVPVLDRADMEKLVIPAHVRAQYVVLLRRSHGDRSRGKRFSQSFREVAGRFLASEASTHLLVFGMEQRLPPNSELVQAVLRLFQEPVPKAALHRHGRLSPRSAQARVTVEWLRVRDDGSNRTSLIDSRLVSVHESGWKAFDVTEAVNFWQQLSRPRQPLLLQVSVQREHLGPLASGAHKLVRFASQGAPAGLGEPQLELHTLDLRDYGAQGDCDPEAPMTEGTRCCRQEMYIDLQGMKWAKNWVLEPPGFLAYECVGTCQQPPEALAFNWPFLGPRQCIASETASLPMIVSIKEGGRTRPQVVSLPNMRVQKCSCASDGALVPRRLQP
# [14] = target: Calmodulin-1 (Homo sapiens) (UniProt P0DP23); assay: small molecules binding calmodulin-1 with EGTA – biochemical, small-molecule microarray, Cy5-labelled CALM1, profiling panel (AID 1111); conditions: Cy5-CALM1 binding fluorescence, higher = more signal;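 further: labelled calmodulin applied in Tris saline Tween buffer holding calcium plus EGTA and DTT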
# [15] = target: Calmodulin-1 (Homo sapiens) (UniProt P0DP23); assay: small molecules binding Ca-loaded calmodulin-1 – biochemical, small-molecule microarray, Cy5-labelled CALM1, plus calcium, artefact control for SMM control-protein annotation, profiling panel (AID 1112); conditions: Cy5-CALM1 binding fluorescence, higher = more signal;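 further: score merges spot fluorescence with signal to noise from triplicate slides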
# [16] = probe aWnt5a binding to arrayed compounds – biochemical, biotinylated probe, 635/667 nm fluorescence, primary screen (AID 1113); conditions: small-molecule microarray, higher = more signal;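 further: score merges 667 nm fluorescence intensity with signal-to-noise per printed feature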
# [17] = probe aShh binding to arrayed compounds – biochemical, biotinylated probe, 635/667 nm fluorescence, primary screen (AID 1114); conditions: small-molecule microarray, higher = more signal;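 further: probe is biotin-labelled aShh protein from a stem cell growth factor screen; measures binding of labelled protein to compounds printed on the slide; score merges feature fluorescence at 667 nm with signal-to-noise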
# [18] = probe aNog binding to arrayed compounds – biochemical, biotinylated probe, 635/667 nm fluorescence, primary screen (AID 1115); conditions: small-molecule microarray, higher = more signal;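 further: probe is biotinylated aNog protein used at 0.15 µg/mL for 1 h at 4 C; z-score combines 667 nm fluorescence of each spot with its signal to noise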
# [19] = target: Torsin-1A-interacting protein 1 (Homo sapiens) (UniProt Q5JTV8); assay: compound microarray binding of lysate hLAP1 – cell lysate, small-molecule microarray, COS7 lysate, 635/667 nm fluorescence, primary screen (AID 1116); conditions: 635 nm fluorescence, higher = more signal
# Torsin-1A-interacting protein 1 (Homo sapiens), sequence (Q5JTV8 whole entry, looked up): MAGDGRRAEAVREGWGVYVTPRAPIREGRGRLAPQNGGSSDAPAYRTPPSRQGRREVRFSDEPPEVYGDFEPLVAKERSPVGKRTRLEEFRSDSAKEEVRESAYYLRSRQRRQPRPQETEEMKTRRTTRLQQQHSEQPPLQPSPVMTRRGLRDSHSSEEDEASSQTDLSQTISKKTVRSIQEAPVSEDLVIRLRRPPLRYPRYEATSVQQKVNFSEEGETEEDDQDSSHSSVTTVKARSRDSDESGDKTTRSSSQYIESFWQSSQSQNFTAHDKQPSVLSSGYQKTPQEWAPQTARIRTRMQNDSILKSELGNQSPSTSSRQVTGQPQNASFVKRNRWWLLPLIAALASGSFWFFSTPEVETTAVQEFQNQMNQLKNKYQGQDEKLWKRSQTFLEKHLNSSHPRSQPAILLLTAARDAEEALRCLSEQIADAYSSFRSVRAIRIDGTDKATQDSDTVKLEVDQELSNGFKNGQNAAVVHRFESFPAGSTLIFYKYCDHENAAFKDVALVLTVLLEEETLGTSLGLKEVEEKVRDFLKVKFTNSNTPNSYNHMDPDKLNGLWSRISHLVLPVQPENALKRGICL
# [20] = target: Alpha-bungarotoxin (Bungarus multicinctus) (UniProt P60615); assay: compounds binding labelled alpha-BTX control protein – biochemical, small-molecule microarray, Alexa647 label, 635/667 nm fluorescence, artefact control for SMM control protein annotation, profiling panel (AID 1117); conditions: alpha-BTX-A647 binding fluorescence, higher = more signal
# Alpha-bungarotoxin (Bungarus multicinctus), sequence (P60615 whole entry, looked up): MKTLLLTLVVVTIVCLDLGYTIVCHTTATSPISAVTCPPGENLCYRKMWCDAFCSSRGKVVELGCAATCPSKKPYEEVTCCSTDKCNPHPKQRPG
Structure (SMILES),composite z-score [1],composite z-score [2],composite z-score [3],z-score [4],composite z-score [5],composite z-score [6],composite z-score [7],composite z-score [8],composite z-score [9],composite z-score [10],composite z-score [11],z-score [12],composite z-score [13],composite z-score [14],composite z-score [15],composite z-score [16],composite z-score [17],composite z-score [18],composite z-score [19],composite z-score [20]
C=CCC(OC(C)=O)[C@@H]1[C@@H](N(Cc2ccc(-c3ccccc3)cc2)C(=O)c2ccc(-c3ccccc3)cc2)c2cc(OCCCO)ccc2N1C(=O)Cc1ccc2ccccc2c1 (stereo not given in full),-0.316,-0.108,0.336,-0.412 (inactive),-0.133,-0.0682,0.0825,0.394,0.0989,1.11,0.422,-0.4,0.0959,0.436,0.704,-0.0566,-0.345,0.221,0.359,0.0054
CO[C@H]1O[C@H](CO)[C@@H](OC(=O)Nc2ccc(Oc3ccccc3)cc2)[C@H](OC(=O)Nc2ccc3c(c2)OCO3)[C@H]1OC(=O)Nc1ccc2c(c1)OCO2,1.26,0.86,0.992,-1.61 (inactive),1.33,1.31,0.318,1.2,0.612,0.944,1.3,-0.289,0.467,1.96,-0.207,0.105,-0.183,0.414,1.62,2.13
C=CCNC(=O)[C@H]1[C@@H]2C(=O)O[C@@H](c3ccccc3)[C@@H](c3ccccc3)N2[C@@H](c2ccccc2OCCO)[C@]12C(=O)Nc1ccc(C#CCC(C(=O)OC)C(=O)OC)cc12,0.797,0.309,0.973,-2.39 (inactive),1.26,1.33,1.15,1.37,1.23,0.568,1.46,-2.33,1.07,2.02,1.24,0.0914,0.224,0.46,1.37,2.13
O=C1C2C=CC(C(O)c3cccc4ccccc34)N(Nc3ccccc3F)C2C(=O)N1c1ccccc1 (stereo not given),0.927,0.977,1.02,-0.05 (inactive),0.606,1.18,0.172,0.79,-0.311,0.723,1.45,-0.69,0.264,1.84,0.895,0.0554,0.14,0.737,1.4,2.15
CC(=O)NCCCC[C@@H]1NC(=O)[C@@H]2C[C@H](C(=O)NCCCCCNC(=O)CS)[C@H](c3cccc(OCCO)c3)N2C1=O,1.16,-0.394,-0.155,-2.01 (inactive),0.0349,-0.0868,0.724,1.07,1.11,0.337,-0.0596,-0.652,0.837,-0.646,-0.754,-0.214,-0.0533,-0.0533,-0.443,-0.0629
CC(C)C[C@@H]1NC(=O)[C@H](C(C)C)NC(=O)[C@@]23C(=O)N[C@@H](Cc4ccccc4)C2[C@H](C)[C@@]2(C)O[C@H]2C3/C=C/CC/C=C/CNC1=O (stereo not given in full),0.26,-0.189,-0.263,-0.76 (inactive),1.16,0.94,0.467,1.37,0.384,1.35,1.35,-1.41,0.413,-0.245,-0.736,-0.117,-0.283,-0.397,0.268,0.705
C=C(CCCC)C(=O)CC[C@@H](OC(=O)c1ccccc1-c1ccccc1C(=O)O)c1ccc(OCCO)cc1,1.19,-0.0379,0.0075,0.962 (inactive),0.969,0.585,-0.181,0.668,0.55,1.42,-0.65,-2.71,0.744,-0.487,-0.559,-0.096,0.0278,0.094,0.881,1.05
O=C(CS)NCCCCCCNC(=O)[C@@H]1C[C@@H]2C(=O)NCC(=O)N2[C@@H]1c1cccc(OCCO)c1,1.49,-0.293,0.632,0.288 (inactive),0.331,0.837,-0.149,-0.16,0.139,-0.755,1.41,-0.895,-0.709,2.44,-0.215,-0.177,-0.188,-0.652,1.21,1.1
COC(=O)C(CC#Cc1ccc2c(c1)[C@]1(C(=O)N2)[C@H](c2ccc(OCCO)cc2)N2[C@H](c3ccccc3)[C@H](c3ccccc3)OC(=O)[C@H]2[C@@H]1C(=O)N1CCc2cc(OC)c(OC)cc2C1)C(=O)OC,1.47,0.508,0.381,-0.369 (inactive),1.4,1.32,0.485,1.41,0.506,1.18,1.4,-1.01,0.459,1.66,0.236,0.296,0.191,-0.422,1.58,1.77
CCOC(=O)[C@H]1C/C=C/C[C@H](C(=O)OCC)C(=O)O[C@H]2[C@@H](OC)O[C@H](CO)[C@@H](OC(=O)c3c(OC)cccc3OC)[C@@H]2OC1=O,0.615,-0.0451,0.152,0.837 (inactive),0.803,0.62,-0.13,1.16,0.764,0.837,-0.908,-3.32,0.204,0.34,0.208,-0.126,0.244,0.65,0.11,1.1
CN(C)CCCCCCNC(=O)[C@@H]1C[C@@H]2C(=O)N[C@@H](Cc3ccccc3)C(=O)N2[C@@H]1c1ccc(O)cc1,1.51,0.026,-0.127,-0.926 (inactive),1.06,1.35,1.37,1.44,1.38,1.41,1.13,2.17,1.02,-0.565,-1.14,-0.0425,0.0668,0,1.32,2.47
